Results on 39 compounds are retold here after PubChem BioAssay AID1259240 (Keith Lab, Institute of Cancer Science, University of …, 2017).

Structures are written as SMILES. The source made the active and inactive calls. Rule as the data show it: active = fold change mostly below about -2 (no sharp cut-off); inactive = mostly above about -1.8.

The assay is described as follows: TERT promoter activity modulators, primary screen, cell-based, luciferase reporter, human (AID 1259240). The settings on record: A2780 TERT promoter luciferase reporter, 16 h; at 20 µM, fold versus average of vehicle-only wells. (In general: In a reporter assay the amount or activity of a reporter protein is the signal.)
`c1ccc(COc2ccc(Oc3nc(N4CCOCC4)nc(N4CCOCC4)n3)nn2)cc1`: the fold change was -1.03 (inactive).

On to `CC(C)n1cnc2cc(NCc3ccccc3Cl)ccc21`, for which the fold change is -2.21 (active).

`CN(C)c1ccc(/C=c2\sc3nc(-c4ccco4)nn3c2=O)cc1`: the fold change was 1.37 (inactive).

Turning to `c1ccc(N2CCN(c3nc4ccccc4n4cnnc34)CC2)cc1`, the fold change was 1.17 (inactive).

Regarding `Cc1cc2[nH]c(=O)c(CCO)c(C)n2n1`, the result was inactive.

For `Cn1c(SCC(=O)NCc2ccco2)nnc1-c1c[nH]c2ccccc12`, the compound was called inactive.

With `CCc1nc2c(cnn2-c2ccc(F)cc2)c(=O)n1-c1ccc(OC)c(Cl)c1`, the fold change is 1.04 (inactive).

With `Cc1cccc(CCn2c(=O)c3ccccc3n(Cc3cc(=O)n4ccccc4n3)c2=O)c1`, the fold change is -1.38 (inactive).

For `CNC(=O)CN1C(=O)COc2ccc(S(=O)(=O)N3CCOCC3)cc21`, the fold change was -1.1 (inactive).

Regarding `CCc1ccc2c(c1)c1n[nH]c(=S)nc1n2C`, the fold change was -1.88 (inactive).

On to `CC(C)NC(=O)Cn1ncc2c3ccccc3n(C)c2c1=O`, for which the fold change was 1.04 (inactive).

Consider `CCCCNc1nc2c(c(=O)[nH]c(=O)n2C)n1CCO`, for which the fold change is -1.67 (inactive).

`N#Cc1ccccc1Cn1c(=O)n(-c2ccc(CC(=O)NCc3ccco3)cc2)c(=O)c2sccc21`: the fold change is -1.2 (inactive).

Turning to `Cc1[nH]nc2c1C(c1cccs1)NC2=O` (centres undefined), the fold change is -1.17 (inactive).

In the case of `O=c1[nH]cnc2c1c(-c1ccccc1)cn2-c1ccc(F)cc1`, the outcome was inactive.

For the compound `O=C(ON=C1CCCC1)c1sc2ccccc2c1Cl`, the fold change is -1.7 (inactive).

With `CCOC(=O)C1=C(CS(=O)(=O)c2ccc(F)cc2)NC(=O)NC1c1cc(OC)ccc1OC` (centres undefined), the fold change was 1.65 (inactive).

Regarding `CCS(=O)(=O)Nc1cccc(C2=NN(S(C)(=O)=O)C(c3cccs3)C2)c1` (centres undefined), the fold change was -1.32 (inactive).

Turning to `COCCn1c(SCC(=O)NCC2CCCO2)nnc1-c1c[nH]c2ccccc12` (centres undefined), the compound was classed as inactive.

Regarding `CCOC(=O)N1CCC(Nc2c(NC3CCC(C)CC3)c(=O)c2=O)CC1` (centres undefined), the fold change was 1.1 (inactive).

With `CCCN1C(=O)C2(/C(=C(/O)c3ccc(C)cc3)C(=O)C(=O)N2CCOC)c2ccccc21` (centres undefined), the fold change was 1.26 (inactive).

As to `CCNc1nc(NCC)nc(C(=O)OCCO)n1`, the fold change was 1.24 (inactive).

For the compound `COc1ccc(CCNc2ccc3nnc(C)n3n2)c(OC)c1`, the fold change is -1.29 (inactive).

Consider `COc1ccc(OC)c(S(=O)(=O)c2cc3cccc(OC)c3oc2=O)c1`, for which the fold change is -1.07 (inactive).

Turning to `O=C(CSc1nc(-c2ccco2)cc(C(F)(F)F)n1)N1CCSCC1`, the fold change is -1.96 (inactive).

With `COc1ccccc1/C=C/C=c1\sc2nc(-c3ccco3)nn2c1=O`, the fold change is 1.41 (inactive).

As to `COc1nc(OCCNS(=O)(=O)c2ccc(C)cc2)nc(N(C)C)n1`, the fold change is -1.19 (inactive).

For the compound `O=C(NC1CCCC1)c1ccc2nc(N3CCOCC3)sc2c1`, the fold change was -1.15 (inactive).

As to `Cc1ccc(C)c(Nc2nc3ccccc3n3nnnc23)c1`, the fold change is 1.43 (inactive).

In the case of `O=C(NCCCN1CCCC1)C(=O)Nc1ccc2nc3n(c(=O)c2c1)CCCCC3`, the fold change was 1.01 (inactive).

For `COc1ccc(Nc2c(-c3ccc(C)o3)nc3ncccn23)cc1OC`, the fold change is -1.44 (inactive).

Take `Nc1nc(SCC(=O)c2ccc(O)cc2O)n[nH]1`: the fold change is -1.59 (inactive).

Regarding `CSc1nsc(SC)c1C(=O)NCCNS(=O)(=O)c1ccc(C)cc1`, the fold change was -1.37 (inactive).

In the case of `O=C(Nc1ccc2nc3n(c(=O)c2c1)CCCCC3)C(=O)N1CCOCC1`, the fold change was 1.01 (inactive).

`CC(C)Cc1nnc(NC(=O)CSc2nc(N)cc(=O)[nH]2)s1`: the outcome was active.

Take `CC(=O)Oc1ccccc1-c1nc2s/c(=C\c3cccc(Br)c3)c(=O)n2n1`: the fold change is 1.36 (inactive).

For `O=C(Cn1ncc2c3ccccc3n(Cc3ccc(Cl)cc3)c2c1=O)NC1CC1`, the fold change is -1.11 (inactive).

For the compound `COc1ccccc1OCC(O)Cn1c(=N)n(CCN2CCOCC2)c2ccccc21` (centres undefined), the fold change was -1.29 (inactive).

For the compound `c1ccc2c(c1)OCC(CNc1nnc(Cc3ccncc3)c3ccccc13)O2` (centres undefined), the fold change is -1.37 (inactive).
